Mtb RmlCD inh – inhibitors of Mycobacterium tuberculosis RmlC and RmlD coupled enzymes. RmlC+RmlD coupled enzyme assay, percent inhibition; primary screen in compound mixtures. inhibition, % at 3.6 µM. 160,000 tested, 0.03% active; in the data active = inhibition mostly above about 34%, no sharp cut-off; inconclusive = no clear call, values can overlap the other calls; inactive = mostly below about 22%
Target sequence (P9WH09 whole entry, looked up): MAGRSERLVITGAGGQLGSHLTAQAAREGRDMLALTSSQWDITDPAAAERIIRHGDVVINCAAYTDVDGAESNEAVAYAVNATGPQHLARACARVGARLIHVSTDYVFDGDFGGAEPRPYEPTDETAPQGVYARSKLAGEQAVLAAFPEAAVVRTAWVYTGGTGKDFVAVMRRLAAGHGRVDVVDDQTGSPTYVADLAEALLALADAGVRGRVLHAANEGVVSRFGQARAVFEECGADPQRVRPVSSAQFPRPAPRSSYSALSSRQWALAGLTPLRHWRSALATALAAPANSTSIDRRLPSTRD
Target sequence (P9WH11 whole entry, looked up): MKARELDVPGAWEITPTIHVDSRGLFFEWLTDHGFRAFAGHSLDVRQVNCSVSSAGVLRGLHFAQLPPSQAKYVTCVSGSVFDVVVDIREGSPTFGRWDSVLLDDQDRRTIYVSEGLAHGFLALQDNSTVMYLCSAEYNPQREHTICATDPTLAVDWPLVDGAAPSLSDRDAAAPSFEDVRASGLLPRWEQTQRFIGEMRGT
DUSP3 inh – inhibitors of human VHR1 phosphatase (DUSP3); P51452; recombinant VHR phosphatase, pNPP absorbance; inhibition, % at 13.3 µM; 290,000 tested, 0.52% active; AID 1654; in the data active = inhibition above about 50%
Active calls of the source: *; ? = inconclusive; nt = not tested or not shown; ! = not active in a repeat. Rows were chosen to be rich in hits. Some 0.54% of all compounds tested hit in one or more screens of this group.

SMILES	Mtb RmlCD inh	DUSP3 inh
COC1CCCCC1Nc1cccc(SC)c1 (stereo not drawn)	-7	2
Cc1ccc(CNC(=O)c2ccccc2NC(=O)CN2CCN(C)CC2)cc1	nt	56*
CC(C(=O)NCc1ccc(F)cc1)n1ccc2cc(S(=O)(=O)N3CCCC3)ccc21 (stereo not drawn)	nt	7
COc1ccc(-c2cc(-c3ccc(F)cc3)nc(N3CCN(C)CC3)n2)cc1	3	nt
CCCCNC(=S)NNc1c(Cl)cc(Cl)cc1Cl	6	51*
CN(Cc1ccccc1F)C(=O)COc1ccc(C(=O)c2ccccc2)cc1	nt	-3
COCc1ccc(C(=O)NC2CCCc3c2cnn3-c2ccc(C)c(C)c2)o1 (stereo not drawn)	nt	23
O=C(Nc1ccc(NC(=O)c2cccs2)c(Cl)c1)c1cccs1	nt	15
O=C(Cc1ccccc1[N+](=O)[O-])Nc1ccc2c(c1)OCO2	-11	11
COc1ccccc1NC(=O)c1ccc2[nH]c(C)c(C)c2c1	nt	14
O=C(COc1ccccc1Cl)NCCNC(=O)c1ccccn1	nt	33
Cc1nc(CN2CCC(c3ccccc3)CC2)cc(=O)[nH]1	-8	53*
Cc1ccc(CNC(=O)c2cc3cc(Br)ccc3oc2=N)cc1	nt	19
CC(C)NC(=O)NNC(=O)c1cc(COc2cc(Cl)cc(Cl)c2)on1	0	0
O=c1ccc(-c2ccc(S(=O)(=O)N3CCN(c4ccccc4)CC3)o2)n[nH]1	nt	1
CC(C)OCCCn1c(=O)c2ccccc2n2c(CCC(=O)O)nnc12	nt	-10
CC(C)CC(OC(=O)c1nsc(Cl)c1Cl)C(=O)NCc1cccs1 (stereo not drawn)	-10	0
O=C(CC1C(=O)NCCN1C1CCCC1)NCc1cccc(OC(F)(F)F)c1 (stereo not drawn)	nt	2
Cc1cccc(C(=O)O/N=C(/c2ccccc2)c2ccncc2)c1	-3	-5
O=C(c1cc(COc2ccc3ncccc3c2)on1)N1CCCC(O)C1 (stereo not drawn)	-16	39
CCCCn1c(NC(=O)c2ccccc2)c(C#N)c2nc3ccccc3nc21	nt	33
CCOc1ccccc1/C=C/c1onc(C)c1S(=O)(=O)N1CCC(C(=O)N2CCCCCC2)CC1	nt	-14
C=CCn1c(NCc2ccc(N(C)C)cc2)nc2ccccc21	67	14
O=C1N/C(=C/c2ccc(N3CCCC3)cc2)C(=O)N1c1ccccc1	-5	2
CC1CCCCN1S(=O)(=O)c1ccc(S(=O)(=O)N2CCN(C)CC2)cc1 (stereo not drawn)	nt	17
SMILES	Mtb RmlCD inh	DUSP3 inh
Cc1cccc(Nc2nc(-c3ccccn3)cs2)n1	-3	-1
O=C(c1oc(=O)c2ccccc2c1-c1ccccc1)N1CCOCC1	nt	51*
CC(C)n1c(NCc2cc(Cl)ccc2O)nc2ccccc21	1	54*
Cc1cccc(NC(=O)CCC2CCN(C(=O)c3ccc(C)s3)CC2)c1	nt	60*
CCOc1ccc(N2CC(O)=C(c3nc4ccccc4c(=O)[nH]3)C2=N)cc1	2	56*
CC1SC(c2cccc(Cl)c2)NC1=O (stereo not drawn)	nt	13
Fc1cccc(CNCc2ccc3c(c2)OCO3)c1	nt	14
CCCCCc1c(C)nc(N2CCc3ccccc3C2)[nH]c1=O	10	13
Cc1c2cc(O)c(=O)cc-2oc2cc(O)c(O)cc12	5	122*!
O=C(Cn1cnc2ccccc2c1=O)c1ccc(OC(F)F)cc1	nt	3
COc1ccccc1C(=O)N1CCN(S(=O)(=O)c2ccccc2)CC1	3	57*
CC(=O)N1CCCc2cc(S(=O)(=O)N3CCCC(C(=O)Nc4cccc(C)c4)C3)ccc21 (stereo not drawn)	nt	54*
Cc1cc(C)c(C)c(S(=O)(=O)N2CCC(C(=O)Nc3ccc(S(=O)(=O)N4CCOCC4)cc3)CC2)c1C	nt	18
Cc1ccc2c(c1)c1ncnc(N3CCOCC3)c1n2C	96*	18
O=[N+]([O-])c1ccc(Sc2n[nH]c(-c3ccc(Cl)cc3Cl)n2)nc1	10	6
Cc1cccc(N=C2NC(=O)CS2)c1	nt	33
O=C(c1ccco1)N1CCN(c2nc(-c3ccc(F)cc3)cs2)CC1	8	24
CCN1C(C#N)=C(C#N)N=C(C)CC1(C)C	4	53*
COc1ccc(CCN2CC(C(=O)NCCc3ccccn3)CCC2=O)cc1 (stereo not drawn)	nt	18
CCC(=O)N1N=C2CC(C)(C)OCC2C1c1ccccc1 (stereo not drawn)	nt	51*
COc1cccc(/C=N/Nc2nc3ccccc3n3cnnc23)c1	nt	51*
COc1ccccc1CNCC(=O)N1CC(=O)Nc2ccccc21	-7	9
CCCCOCCCNC(=O)N[C@@H](CCSC)C(=O)OC	18	7
CN1CCN(CCCNC(=O)c2ccc(NC(=O)C3=CSCCO3)cc2)CC1	nt	11
COc1cc(/C=N/NC(=O)c2cc3ccccc3[nH]2)ccc1O	nt	57*
Cc1[nH]n(-c2ccccc2)c(=O)c1N=Nc1c(Cl)cccc1Cl	nt	59*
